Test results as given in PubChem BioAssay (NCI).
This is part of a sample that, as a whole, favours compounds with a hit. Of some 83,000 tested, about 20% had one in any assay.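 Single-dose data. Exposure time 48 hours. Values below 10 considered active.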 Values without a mark were called inactive. Active and inactive are the calls of the source.

Tested on: MDA-MB-435 melanoma
Experiment: NCI-60 one-dose screen, 48 h (100 = growth as untreated, 0 = no growth, -100 = all killed)
Conditions: 10 µM unless noted

Going from `CC1=CCC[C@@H]2C1(C)CC[C@H](C)[C@@]2(C)CC1=CC(=O)C(SC(C)(C)C)=CC1=O` (some centres not stated) to `CC1COCC(C)N1C1=C(Cl)C(=O)c2ccccc2C1=O` (configuration not stated), the growth falls from 97.2% to 29.6%.

First: C/C(=N\Nc1nc(C)cs1)c1cc2ccccc2o1
Second: Cc1ccc(-c2nc(C(Cl)Cl)nc3cc(C)nn23)cc1
The growth of the first is higher: 105% for the first, 12% for the second.

Compared with `O=C1CCC(C(=O)NN(c2ccccc2)c2ccccc2)N1` (configuration not stated), `O=C(Nc1ccccc1O)c1ccccc1Nc1ccnc(C(F)(F)F)c1` is higher in growth: 93.8% for the first, 115% for the second.

Going from `CCC(CC)(N(CC(=O)O)CC(=O)O)C(CC)(CC)N(CC(=O)O)CC(=O)O` to `COC(=O)C1=C(C)NC(C)=C(C(=O)OCC(C)C)C1c1ccccc1[N+](=O)[O-]` (configuration not stated), the growth falls from 126% to 54.8%.

Compared with `Cc1ccc(C(=O)c2ccc(CC(=O)N/N=C/c3ccc(O)cc3O)n2C)cc1`, `O=C(N/N=C/c1ccc([N+](=O)[O-])cc1)c1ccc2nc(-c3ccc(Cl)cc3)[nH]c2c1` is lower in growth: 63.1% for the first, 47.6% for the second.

Going from `COc1cc2c3c(c1O)-c1ccccc1[C@@H]1OC(=O)N(CC2)[C@H]31` to `CN1CCCc2cc(/C=C3/SC(=S)N(CCc4ccc(O)cc4)C3=O)ccc21`, the growth falls from 107% to 17.5%.

Going from `Cc1cccc(-n2c(C)nc3ccc(N4CCCNC4=O)cc3c2=O)c1` to `Cn1c(O)c(C(/C=C/c2ccccc2)=Nc2ccccc2N)c(=O)n(C)c1=O`, the growth falls from 104% to 95.5%.

Compared with `CC(C)(C)c1cc(C=Nc2cccc(C(F)(F)F)c2)c(O)c(C(C)(C)C)c1`, `Cn1cc(-c2csc(-c3cn(C(=O)OC(C)(C)C)c4ccccc34)n2)c2ccnc(Cl)c21` is lower in growth: 108% for the first, 78.8% for the second.

First: COc1ccc(OC)c(-c2cn3nc(-c4c[nH]c5ccc(Br)cc45)sc3n2)c1
Second: Clc1nn2c(Cn3cnc4c(NCc5ccccc5)ncnc43)nnc2c2ccccc12
The growth of the first is lower: 24% for the first, 30.6% for the second.

Compared with `N#Cc1c(-c2ccccc2)nc2c(c(-c3ccccc3)nn2-c2ccccc2)c1-c1ccc(N2CCOCC2)cc1`, `CC(O)c1ncc(/C=C2\SC(=S)N(Cc3ccccc3)C2=O)s1` (configuration not stated) is lower in growth: 90.5% for the first, 80.5% for the second.

`O=C(Cn1nnc([N+](=O)[O-])n1)c1ccccc1` gave a growth of 85.4%.

For `COc1ccc(C2C(C#N)=C(N)Oc3c2sc2c(Br)cccc32)cc1` (configuration not stated), the growth was -18.1% (active).
`CCCCN1C(=O)/C(=c2\sc3n(c2=O)NC2C(N=3)N(CC)C(=O)N2CC)c2ccccc21` (configuration not stated) was tested, and the growth was -41.6% (active).
In the case of `COc1ccc(C(c2cc(OC)c(OC)c(OC)c2)N2CCCC2)cc1` (configuration not stated), the growth is reported as -21.8% (active).
In the case of `COc1ccc(NC(=O)c2sc3nc4c(cc3c2N)CCCC4)cc1`, the growth is reported as -20.9% (active).
`CCN(CC)CCCNCc1cc(-c2ccccc2)nc2cc(Cl)ccc12` was tested, and the growth was -39.7% (active).

`C#Cc1cccc(Oc2ccc(NC(=O)CCl)cc2)c1` showed a growth of 31.7% [8.25 µM].
